This experiment concerns the target CAAX prenyl protease 2 (Saccharomyces cerevisiae (strain ATCC 204508 / S288c)) (UniProt Q03530). Briefly: yeast Rce1 CaaX protease inhibitors, dose response, biochemical, plate reader, dry powder retest (AID 588851).

Entries with a potency or affinity are not part of this list. Results filed as inconclusive are left out. Calls of active or inactive are those of the source.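 Rule for the calls: active = compounds that lower the signal with a fitted half-maximal concentration at most ten times the top valid dose; inconclusive = flat curve with moderate inhibition, or an unreliable fit; inactive = the rest.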

Sequence of CAAX prenyl protease 2 (Saccharomyces cerevisiae (strain ATCC 204508 / S288c)) (Q03530 whole entry, looked up): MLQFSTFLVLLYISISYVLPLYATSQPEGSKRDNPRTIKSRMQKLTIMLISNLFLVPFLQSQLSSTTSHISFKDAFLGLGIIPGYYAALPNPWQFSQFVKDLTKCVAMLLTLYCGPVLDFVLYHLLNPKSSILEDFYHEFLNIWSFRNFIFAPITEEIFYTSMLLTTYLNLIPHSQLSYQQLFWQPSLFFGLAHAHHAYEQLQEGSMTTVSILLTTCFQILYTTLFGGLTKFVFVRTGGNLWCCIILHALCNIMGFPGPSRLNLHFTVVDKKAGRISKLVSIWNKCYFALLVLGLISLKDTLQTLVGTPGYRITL

In the case of `O=C(CCNC(=O)N1CC(=O)Nc2ccccc21)NCCc1cccc(F)c1`, the call was inactive.

(Values after PubChem BioAssay AID588851 (Broad Institute, 2011).)
